# Compounds without any hit were thinned out: in the full panel of roughly 79,000, 15% have a hit. Unmarked numbers belong to inactive results. Active and inactive are the calls of the source. Cut-off read from the data, not from the text of the source: active = growth inhibition above about 70%; inactive = the rest.
# Experiment: NCI Yeast Anticancer Drug Screen. Data for the sgs1 mgt1 strain (AID 161);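 note: 0% = growth of cultures given vehicle only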
# Settings: S. cerevisiae sgs1 mgt1 strain, at 5.0 µM (retest, dose inferred, filed as 0.5), active compounds read high
# Procedure, shortened: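 This yeast growth screen uses a strain with defined DNA-repair lesions; compound-treated growth is compared with vehicle-treated growth.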
row,Compound,growth inhibition
1,CC(=O)Oc1c(O)c2ccccc2c2ccccc12,2%
2,Cc1cccnc1NC(=S)Nc1ccccc1Cl,28%
3,CCOC(=O)/C(=C\c1cccc(OC)c1)C(C)=O,-11%
4,c1ccc(C(c2ccccc2)c2ccc3ccccc3n2)cc1,-4%
5,O=c1cc(CSc2ccc(Cl)cc2)occ1O,3%
6,COc1cc(NCCCCCNC2CCCCC2)c2ncccc2c1,21%
7,CC(=O)OCc1ccc([N+](=O)[O-])o1,3%
8,O=C(O)Cc1cccc2cc3c(ccc4ccccc43)cc12,11%
9,Cc1cccc(N2C(=O)c3ccccc3C2(c2ccccc2)N2CCCCC2)c1 (configuration not stated),4%
10,O=C(/C=C/c1ccccc1)CCN1CCOCC1,22%
11,C=CCCCCCCCCC(=O)CCCCCCCCC=C,-2%
12,Cc1ccc(O)c(C(C)c2ccccc2)c1 (configuration not stated),-3%
13,COC(=O)c1nc(N)nc(C(=O)OC)c1C(=O)c1ccccc1,30%
14,Cc1ccc(S(=O)(=O)Oc2ccc(C(C)(C)C)cc2Cl)cc1,11%
15,CCCCCCCCCCCCCCC[N+]1(CC)CCCCC1,99% (active)
16,CC12CCC(=O)C=C1C=CC1C2CCC2(C)C1CCC21CCC(=O)O1 (configuration not stated),7%
17,CC(C)N(C(=O)C12C3C4C1C1C2C3C41I)C(C)C (configuration not stated),44%

# Same assay, conditions: S. cerevisiae sgs1 mgt1 strain, at 50.0 µM (retest, dose inferred, filed as 5.0), active compounds read high
row,Compound,growth inhibition
1,CCOP(=O)(OCC)/C(C#N)=C/c1ccc(Oc2ccccc2)cc1,97% (active)
2,CC(=O)Nc1ccc(S(=O)(=O)/N=C2\C=CC(=O)c3ccccc32)cc1,7%
3,CCCC#CCCOC(=O)c1cc([N+](=O)[O-])cc([N+](=O)[O-])c1,99% (active)
4,COc1cccc2c1OC(c1ccc(Cl)cc1)C([N+](=O)[O-])=C2 (configuration not stated),96% (active)
5,c1ccc(-n2c3ccccc3c3ccccc32)cc1,9%
6,CCOC(=O)C(NC(C)=O)[CH](c1ccccc1)[Sn]([c]1ccccc1)([c]1ccccc1)[c]1ccccc1 (configuration not stated),95% (active)
7,C/C(CCn1[nH]c(=O)ccc1=O)=N\Nc1ccc([N+](=O)[O-])cc1[N+](=O)[O-],98% (active)
8,N#CC(O)C(Br)(Br)Br (configuration not stated),46%
9,COc1ccc(N)c([N+](=O)[O-])c1,12%
10,CC(C)O[C@H]1N(C2CC(N=[N+]=[N-])C(CO)O2)C(=O)NC(=O)[C@]1(C)Br (some centres not stated),56%
11,COc1ccc(C(=O)C2C(=O)C(=O)OC2C2OC(=O)C(=O)C2C(=O)c2ccc(OC)cc2)cc1 (configuration not stated),2%
12,O=[N+]([O-])c1c(Cl)c(Cl)c(O)c(Cl)c1Cl,87% (active)
13,Cc1ccc(C)c(NC(=O)CCC(=O)CC(=O)c2ccncc2)c1,4%
14,CC(C)CCCC(C)C1CCC2C3CC=C4CC(OC(=O)Nc5ccc(S(=O)(=O)c6ccc(F)cc6)cc5)CCC4(C)C3CCC12C (configuration not stated),0%
15,COc1ccc(/C=C(/NC(=O)c2ccccc2)C(=O)Nc2ccccc2)cc1OC,-5%
16,C=C(Br)CN(CC(=C)Br)C(C)=O,16%
17,CCN(C(C)=O)c1ccc2c(c1)Cc1ccccc1-2,97% (active)
18,NN(c1ccccc1)c1cccc2ccccc12,97% (active)
19,C#CCN1CCN(C(=S)N/N=C(\C)c2ccccn2)CC1,100% (active)
20,CC(C)OC(=O)C1C=CCc2c(O)ccc(O)c21 (configuration not stated),44%

row,Compound,growth inhibition
1,CC(=O)C1C(=O)C=C(C)OC1=O (configuration not stated),18%
2,CCOC(=O)c1[nH]n(-c2ccccc2)c(=O)c1/C=N/C(=S)N=Nc1c(O)[nH]c2ccccc12,-4%
3,N#Cc1c(Cl)nnc(-c2ccccc2)c1-c1ccccc1,83% (active)
4,CC(=O)Oc1c(O)c2ccccc2c2ccccc12,83% (active)
5,Cc1cccnc1NC(=S)Nc1ccccc1Cl,99% (active)
6,CCOC(=O)/C(=C\c1cccc(OC)c1)C(C)=O,93% (active)
7,c1ccc(C(c2ccccc2)c2ccc3ccccc3n2)cc1,92% (active)
8,O=c1cc(CSc2ccc(Cl)cc2)occ1O,72% (active)
9,COc1cc(NCCCCCNC2CCCCC2)c2ncccc2c1,63%
10,CC(=O)OCc1ccc([N+](=O)[O-])o1,67%
11,O=C(O)Cc1cccc2cc3c(ccc4ccccc43)cc12,47%
12,Cc1cccc(N2C(=O)c3ccccc3C2(c2ccccc2)N2CCCCC2)c1 (configuration not stated),2%
13,O=C(/C=C/c1ccccc1)CCN1CCOCC1,100% (active)
14,C=CCCCCCCCCC(=O)CCCCCCCCC=C,0%
15,Cc1ccc(O)c(C(C)c2ccccc2)c1 (configuration not stated),97% (active)
16,COC(=O)c1nc(N)nc(C(=O)OC)c1C(=O)c1ccccc1,20%
17,Cc1ccc(S(=O)(=O)Oc2ccc(C(C)(C)C)cc2Cl)cc1,3%
18,CCCCCCCCCCCCCCC[N+]1(CC)CCCCC1,99% (active)
19,CC12CCC(=O)C=C1C=CC1C2CCC2(C)C1CCC21CCC(=O)O1 (configuration not stated),99% (active)
20,CC(C)N(C(=O)C12C3C4C1C1C2C3C41I)C(C)C (configuration not stated),27%
